As a reminder, the inhibition is the drop in the measured response relative to a control, in per cent.

Active and inactive are the calls of the source. No stated cut-off is given here; in the data, active means inhibition above about 65%; inactive means the rest.

Experimental findings from PubChem BioAssay AID588651 (The Scripps Research Institute Molecular Screening Center, 2011) are described below.

The subject of this assay is Fam108b. Nature of the assay: Fam108b inhibitors and proteome off-target selectivity – biochemical, gel-based ABPP, recombinant soluble Fam108b, HTS hits, complex proteome, late-stage follow-up (AID 588651).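 Further: Fam108b spiked into mouse brain membrane proteome.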 Conditions: FP-rhodamine labeling in proteome, at 20 µM, stronger effect = higher value.
For `C[n+]1c(-c2ccccc2)c2cc(N)ccc2c2ccc(N)cc21`, the inhibition was 0% (inactive).
`NC(Cc1cc(O)c(O)cc1O)C(=O)O` (stereo not drawn): the inhibition was 0% (inactive).
Consider `Cc1ccccc1N1C(=O)/C(=C/c2ccco2)C(=O)NC1=S`, for which the inhibition was 0% (inactive).
